Screening results (PubChem BioAssay)
ssDAF12 agonist: S. stercoralis DAF-12 nuclear receptor activators, primary screen, cell-based, luminescence, HEK293, GRIP1 co-expression, lit1-tk-luc. Nuclear hormone receptor DAF-12 (Strongyloides stercoralis). HEK293 ssDAF-12/GRIP1 lit1-tk-luc reporter; % of 3 µM dafachronic acid response. activation, % at 6.8 µM. actives 1% (n = 370,000). AID 652126, 2013;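 active means activation above the mean over all tested compounds plus 3 SD, cut at about 0.9% in these data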
hgDAF12 agonist: H. glycines DAF-12 receptor agonists, primary screen, cell-based, luminescence, HEK293, GAL4 fusion, UAS-luciferase | Nuclear hormone receptor DAF-12 (Heterodera glycines), GAL4 fusion | HEK293 GAL4-hgDAF12 UAS-luciferase reporter, agonist luminescence; normalized to butyrate control | activation, % at 6.8 µM | actives 1.8% (n = 370,000);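 active means activation above a cutoff set at the mean of all screened compounds plus 3 SD, cut at about 10% in these data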
hcDAF-12 act: H. contortus DAF-12 nuclear receptor activators, primary screen, cell-based, luminescence, HEK293, lit1-tk-luc reporter. HEK293 hcDAF-12 lit1-tk-luc reporter; 0% DMSO, 100% Δ7-dafachronic acid. actives 1.4% (n = 370,000). activation, % at 6.8 µM;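 active means activation above the mean of all tested compounds plus 3 SD, cut at about 5.5% in these data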
PolyA inh: polyadenylation inhibitors in yeast reporter cells, primary screen, luminescence, S. cerevisiae | S. cerevisiae SKY197-pL101 polyadenylation reporter, beta-gal luminescence; efflux-impaired pdr1/pdr3 knockout yeast; score 100 = 6 SD above DMSO | actives 0.02% (n = 300,000) | activity score, % at 12 µM | AID 1875, 2009;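 active means lowest replicate activity score at least 50, where 100 means six control SD above control mean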;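 further: yeast exposed to compound for 9 h at 30 °C; higher score means more reporter readthrough which indicates perturbed polyadenylation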
DAX1 inh-1: DAX1 (NR0B1) inhibitors, primary screen, cell-based, HEK293, Gal4-DAX1, luciferase luminescence | AID 504766, 2011 | inhibition, % at 6.75 µM | actives 0.99% (n = 340,000) | HEK293 Gal4-DAX1 luciferase reporter;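 active means inhibition above the mean over all tested compounds plus 3 SD, cut at about 4.2% in these data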;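 further: inhibition shows as a rise in luminescence from relieved DAX1 repression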
DAX1 inh-2: DAX1 (NR0B1) inhibitors on StAR promoter, primary screen, cell-based, luminescence, SF-1 (NR5A1), full-length DAX-1; inhibition, % at 6.8 µM; HEK293T StAR-luciferase reporter, SF-1/DAX-1 repression relief; actives 1.1% (n = 370,000);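 active means inhibition above the mean over all tested compounds plus 3 SD, cut at about 3.6% in these data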;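 further: higher inhibition means more luminescence from relief of DAX-1 repression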
LXR ag: LXR agonists, Gal4 luciferase reporter, confirmation, counter-screen for hcDAF-12 agonist project, cell-based, luminescence, HEK293, H. contortus campaign; 3,400 tested, under 10 active; HEK293 Gal4-LXR tk-luc reporter, 24 h; normalized: DMSO 0%, positive control 100%; AID 743027, 2013; activation, % at 6.8 µM; shares compounds with hcDAF-12 act;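 active means mean percent activation of the reporter above a cutoff set as the average over tested compounds plus their standard deviation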
Target sequence (P55055 whole entry, looked up, the tested form may be a part): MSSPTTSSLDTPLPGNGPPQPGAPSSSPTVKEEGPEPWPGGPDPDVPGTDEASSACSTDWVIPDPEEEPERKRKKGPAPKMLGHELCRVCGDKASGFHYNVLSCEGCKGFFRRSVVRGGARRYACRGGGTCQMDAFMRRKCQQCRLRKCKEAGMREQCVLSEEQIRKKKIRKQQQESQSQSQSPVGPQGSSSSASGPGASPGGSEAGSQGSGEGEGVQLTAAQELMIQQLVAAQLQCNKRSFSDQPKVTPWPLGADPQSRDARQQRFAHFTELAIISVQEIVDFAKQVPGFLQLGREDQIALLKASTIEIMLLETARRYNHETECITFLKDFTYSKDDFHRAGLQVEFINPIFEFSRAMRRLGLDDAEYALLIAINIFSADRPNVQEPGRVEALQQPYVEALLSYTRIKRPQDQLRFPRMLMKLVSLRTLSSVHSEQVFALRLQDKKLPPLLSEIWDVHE
hcDAF12 conf: H. contortus DAF-12 receptor agonists, confirmation, cell-based, luminescence, HEK293, lit1-tk-luc, triplicate. actives 61% (n = 3,400). activation, % at 6.8 µM. shares compounds with hcDAF-12 act. HEK293 hcDAF-12 lit1-tk-luc reporter; % of Δ7-dafachronic acid response;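 active means mean activation across triplicate tests above the threshold derived from the earlier primary screen, cut at about 5.5% in these data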
hgDAF12 ag: H. glycines DAF-12 receptor agonists, confirmation, cell-based, luminescence, HEK293, GAL4-LBD fusion | shares compounds with hgDAF12 agonist | actives 80% (n = 3,300) | activation, % at 6.8 µM | AID 743050, 2013 | HEK293 GAL4-hgDAF12 luciferase reporter, agonist mode; percent of butyrate response;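 active means mean activation over triplicate wells above the hit cutoff derived from the earlier primary screen, cut at about 11% in these data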
LXRb DAF12 ctr: LXR agonists, Gal4 luciferase reporter, confirmation, counter-screen for hgDAF-12 agonist project, cell-based, luminescence, HEK293, H. glycines campaign. shares compounds with hgDAF12 agonist. 24 h. activation, % at 6.8 µM. 3,300 tested, under 10 active. AID 743051, 2013;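 active means mean activation of the triplicate above a set limit carried over from the primary screen, none filed active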
A number is an active result; . = inactive; / = no result shown. Sampled rows, rich in hits. Any-hit rate of the full collection: about 4.1%.

SMILES	ssDAF12 agonist	hgDAF12 agonist	hcDAF-12 act	PolyA inh	DAX1 inh-1	DAX1 inh-2	LXR ag	hcDAF12 conf	hgDAF12 ag	LXRb DAF12 ctr
NC(=O)c1ccccc1N/C=C/C(=O)c1ccco1	.	.	.	.	.	.	/	/	/	/
CC1=CN2C(=N)/C(=C/c3ccc(C)o3)C(=O)N=C2S1	.	20.1	14.9	.	.	4.0	.	.	11.6	.
Cc1ccc2occ(/C=N/NC(=O)c3ccc(Cl)cc3)c(=O)c2c1	.	.	.	.	.	.	/	/	/	/
CC1=CC(C)C(=O)N(C)C(C)=C1 (centres undefined)	.	.	.	/	.	.	/	/	/	/
CCOC(=O)c1cc2c(OC)ccc(OC)c2n1CC(=O)c1ccccc1	.	.	.	.	.	.	/	/	/	/
O=C(Nc1ccccc1)Nc1cccc2cccnc12	1.8	15	9.0	.	.	.	.	8.6	17	.
COc1ccccc1CNC(=O)CN1NS(=O)(=O)c2ccccc2C1=O	.	.	.	/	.	.	/	/	/	/
CC(=O)Nc1cccc(-c2cc3c(c4c2ccn4C)C2CCC3O2)c1 (centres undefined)	.	.	.	/	/	.	/	/	/	/
COc1cccc(N/C=C/C(=O)c2ccc(C)cc2)c1	1.4	14	8.1	.	.	.	.	11	24	.
COc1ccc(NC(=O)C/C(C)=N/NC(=O)c2cnccn2)c(OC)c1	.	.	.	.	.	.	/	/	/	/
Cc1cc(C)n2c(SCC(O)=C(C#N)c3nc4ccccc4[nH]3)nnc2n1	.	.	.	/	.	.	/	/	/	/
Cc1ccc(CNc2nc3ccccc3n2C)cc1	3.6	20.7	16.3	.	.	.	.	16.0	20.1	.
O=C(N/N=C/c1cccs1)c1n[nH]c2c1CCC2	1.8	14	7.1	.	.	.	.	.	14	.
C/C(=N/NC(=O)c1cccs1)c1c(C)[nH]n(-c2nc3ccccc3s2)c1=O	.	17	7.7	.	.	4.0	.	.	.	.
COc1ccccc1CC(=O)NC1CC1	.	.	.	.	.	.	/	/	/	/
O=C(Nc1ccc2ccccc2n1)c1ccccc1Br	3.8	18.8	16.3	.	.	.	.	9.5	18.2	.
CC1(c2ccc(NC(=O)c3ccccc3F)cc2)CC1(Cl)Cl (centres undefined)	.	17.3	9.6	.	4.3	.	.	6.3	15.7	.
COc1cccc(NC(=O)c2ccc3c(c2)OCO3)c1	2.8	14	7.1	.	.	.	.	8.2	17	.
Cc1scc(C(=O)N/N=C/c2ccc(OC(C)C)cc2)c1C	.	.	.	.	.	.	/	/	/	/
O=C(NC1CCCC1)c1cc(-c2ccccc2Cl)on1	.	14	8.0	.	.	.	.	.	16	.
CN1CCCCC(NC(=O)COCc2ccccc2)C1=O (centres undefined)	.	.	.	/	/	.	/	/	/	/
O=C(CN(c1cc(Cl)ccc1Cl)S(=O)(=O)c1ccccc1)N1CCOCC1	.	.	.	.	.	.	/	/	/	/
Cc1ccccc1CS(=O)(=O)Cc1ccc(C(=O)Nc2ccc(F)cc2)o1	.	.	.	/	/	.	/	/	/	/
CC(=Nc1ccccc1)c1sc2ccccc2c1O	2.1	17	20	.	.	.	.	11	26	.
Cc1cc(N/C=C/C(=O)c2ccccc2)ccc1Br	2.8	14	9.8	.	.	.	.	18	24	.
SMILES	ssDAF12 agonist	hgDAF12 agonist	hcDAF-12 act	PolyA inh	DAX1 inh-1	DAX1 inh-2	LXR ag	hcDAF12 conf	hgDAF12 ag	LXRb DAF12 ctr
O/N=C/c1ccc(OCc2ccccc2F)c(Cl)c1	.	19.0	6.7	.	.	.	.	.	17.1	.
O=C1CSC(c2cccnc2)N1Cc1ccc(Cl)cc1 (centres undefined)	.	.	.	.	.	.	/	/	/	/
Cc1ccc(NC(=O)c2ccccc2O)cc1	2.1	20	10	.	.	.	.	8.3	17	.
CCCCN1CCN(C2=NC(=O)N(c3ccc(Br)cc3)C(=O)C2)CC1	.	.	.	/	/	.	/	/	/	/
Fc1ccccc1N1CCN(c2cnc3ccccc3n2)CC1	.	19.1	6.6	.	.	.	.	.	17.1	.
CC(C)(C)NC(=O)Nc1nnc(SCC(=O)NC2CCCCC2)s1	.	.	.	.	.	.	/	/	/	/
Cn1c(NC(=O)CCc2ccccc2)cc(=O)n(C)c1=O	1.6	14.1	9.4	.	.	4.1	.	7.5	12.8	.
Clc1ccc2nc(CSc3nncn3-c3ccccc3)cn2c1	.	.	.	.	.	.	/	/	/	/
CCCCc1c(-c2ccccc2OC)ncn1C1CCCCC1	.	.	.	/	/	.	/	/	/	/
O=C(Nc1nc2cc3c(cc2s1)OCCO3)c1ccncc1	.	.	.	/	.	.	/	/	/	/
N/C(=N\OC(=O)c1cc(Cl)ccc1Cl)c1ccccn1	2.2	18	17	.	.	.	.	16	21	.
COc1cccc(OCCn2cc(C(C)=O)c3ccccc32)c1	.	.	.	.	.	.	/	/	/	/
CC(=O)c1cc2c(C)c(C(=O)c3ccccc3)oc2cc1O	1.7	26	7.5	.	.	4.0	.	5.8	21	.
Cc1ccc(-c2nc3ccc(Cl)cn3c2Cc2cccc(Cl)c2)cc1	.	14	6.6	/	/	4.1	.	.	.	.
